Source: PubChem BioAssay
This is a sample that favours compounds with a hit; in the whole collection about 2.4% have one here.
S1P3 antagonist: S1P3 receptor antagonists, primary screen, cell-based; Sphingosine 1-phosphate receptor 3 (Homo sapiens), Q99500; CHO S1P3 NFAT-BLA reporter, FRET fluorescence, antagonist mode; inhibition, % at 4.98 µM; hit rate 0.27% among 170,000;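 active = inhibition above the plate cutoff, the mean inhibition of test wells on that plate plus 3 SD, cut at about 28% in these data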;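 also: cells challenged with S1P at its EC80 of 0.8 µM; blue over green emission ratio from cleaved BLA substrate after 4 h stimulation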
EP2 modulator: EP2 receptor modulators, cAMP readout, primary screen, cell-based, HTRF cAMP, PGE2 stimulation; EP2-expressing cells, cAMP HTRF FRET, PGE2 co-stimulation; AID 940, 2007; induction, % at 25 µM; hit rate 0.83% among 260,000;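 active = compounds whose cAMP rise, as percent of the full-agonist control response, exceeds 60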;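 also: rat C6 glioma line stably carrying human EP2 under a CMV promoter; the protocol text gives 20 µM as final concentration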
S1P4 antagonist: S1P4 receptor antagonists, primary screen, cell-based. S1P4-expressing cells, antagonist mode, reporter read-out. inhibition, % at 4.98 µM. Sphingosine 1-phosphate receptor 4 (Homo sapiens), O95977. hit rate 0.26% among 220,000; in the data active = inhibition above about 29%
Target sequence (O95977 whole entry, looked up): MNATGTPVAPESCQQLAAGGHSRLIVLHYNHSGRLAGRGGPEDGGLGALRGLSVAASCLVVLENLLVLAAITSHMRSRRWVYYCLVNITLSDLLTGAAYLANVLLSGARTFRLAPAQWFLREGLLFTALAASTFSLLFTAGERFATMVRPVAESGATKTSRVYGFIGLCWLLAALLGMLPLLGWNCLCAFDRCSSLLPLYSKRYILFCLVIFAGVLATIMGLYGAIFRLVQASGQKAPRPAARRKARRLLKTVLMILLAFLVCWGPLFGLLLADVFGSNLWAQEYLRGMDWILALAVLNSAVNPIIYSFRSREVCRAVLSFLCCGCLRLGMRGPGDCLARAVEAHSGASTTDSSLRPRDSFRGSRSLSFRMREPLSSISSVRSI
INS promoter inh: inhibitors of insulin promoter-driven GFP, primary screen, imaging, TRM-6 cells (human fetal islet line), eGFP reporter, cell count; reporter expression induced with tamoxifen; inhibition, % at 2 µM; hit rate 0.9% among 130,000;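 active = inhibition above the mean plus 3 SD, with well images judged a real hit on visual review, cut at about 60% in these data, passing the limit was not always enough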
PGE2 EP2 inh: human EP2 receptor antagonists, primary screen, TR-FRET cAMP, C6 glioma cells | C6 glioma cells expressing human EP2; cells stimulated with saturating PGE2 | hit rate 0.52% among 260,000 | inhibition, % at 25 µM | Prostaglandin E2 receptor EP2 subtype (Homo sapiens), P43116;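 active = percent inhibition above 40 after rounding to a whole number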;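 also: rat C6 glioma host cells with rolipram phosphodiesterase inhibitor present; the protocol text gives 20 µM as final concentration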
S1P4 ag: S1P4 receptor agonists, primary screen, cell-based; Sphingosine 1-phosphate receptor 4 (Homo sapiens), O95977; S1P4-expressing cell line, agonist reporter assay; activation, % at 4.98 µM; hit rate 0.35% among 220,000; in the data active = activation above about 11%
EP2 cAMP induct: cAMP induction in EP2, EP4, beta2-AR and parental cells, confirmation, counter-screen for EP2 modulator project, cell-based, five parallel assays, C6 glioma, HEK293; calls only at 20 µM (by protocol); hit rate 47% among 1,300; shares compounds with EP2 modulator; AID 1080, 2008; cAMP HTRF induction; plus low (about EC15) PGE2 agonist;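 active = cAMP induction above 50% in the main assay while under 30% in all four parallel counter assays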;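 also: rat C6 glioma cells stably expressing human EP2 receptor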
A number is an active result; i = inactive; nt = no result given; + = active, no number; ! = a repeat was not active.

SMILES	S1P3 antagonist	EP2 modulator	S1P4 antagonist	INS promoter inh	PGE2 EP2 inh	S1P4 ag	EP2 cAMP induct
COc1ccc(-n2cc(-c3ccccc3)c3c(N4CCOCC4)ncnc32)cc1	i	i	i	i	i	i	nt
CCOC(=O)c1ccc(NC(=O)COC(=O)c2cccs2)cc1	nt	i	nt	nt	i	nt	nt
Cc1ccc(C)c(NC(=S)N(CCO)Cc2cc3c(C)cc(C)cc3[nH]c2=O)c1	nt	i	nt	nt	i	nt	nt
Cc1ccc(C)c(Cn2nc(C)n3c(cc4sccc43)c2=O)c1	nt	i	nt	nt	nt	nt	nt
CCCCCCn1c(COc2ccccc2F)nnc1SCC(=O)c1c(N)n(C)c(=O)n(C)c1=O	i	i	i	i	i	i	nt
Cc1ccc(C(=O)CSc2nsc(C)c2C#N)cc1	nt	i	i	i	i	i	nt
CCCc1nn(CC(=O)NC2CCCC2)c(=O)c2cc3ccsc3n12	nt	i	nt	nt	nt	nt	nt
O=C(Nc1ccccc1N1CCCC1)c1cccc(Cl)c1Cl	i	i	i	i	i	i	nt
O=C1CCC(c2ccccc2)=NN1Cc1c(F)cccc1Cl	i	66	i	i	i	i	+
Cn1c(SCC(=O)n2c3c(c4ccccc42)CCCC3)nnc1-c1ccccc1	nt	i	i	i	i	i	nt
COc1cc(SC)ccc1C(=O)Nc1ccc(C)cc1	i	i	i	nt	i	i	nt
N=C1C(c2nc3ccccc3c(=O)[nH]2)=C(O)CN1Cc1ccco1	nt	i	nt	nt	i	nt	nt
COc1ccccc1-n1c(CNc2cccc(C)c2C)nnc1SCC(C)=O	nt	i	nt	nt	i	nt	nt
Oc1ccc2ccccc2c1Cc1c(O)ccc2ccccc12	nt	70	nt	nt	i	nt	i
Cc1ccc(C(Sc2ccccc2)C(Cn2cncn2)C(=O)c2ccccc2)cc1 (stereo unspecified)	nt	72.8	i	i	i	i	+
COCCNC(=O)c1cc2c(=O)n3ccccc3nc2n(Cc2cccnc2)c1=N	nt	i	nt	nt	i	nt	nt
COc1ccc2[nH]c(=O)c(C(c3nnnn3C(C)(C)C)N3CCN(c4ccccc4F)CC3)cc2c1 (stereo unspecified)	nt	i	nt	nt	i	nt	nt
CCCn1c(C)cc(/C=C(\C#N)C(=O)OCC(=O)NC(=O)NCC)c1C	nt	i	i	i	i	i	nt
CC(C)(C)n1nnnc1CN1CCc2nc(N3CCCC3)[nH]c(=O)c2C1	nt	i	nt	nt	nt	nt	nt
Cc1ccc2nc(N3CCC(C(=O)O)CC3)nc(-c3ccccc3)c2c1	i	91	i	i	i	i	i
CCOC(=O)CNc1ccc(C(=O)OCC)cc1[N+](=O)[O-]	i	i	i	i	i	i	nt
Cc1ccc(C(C)C)c(OCc2ccc(-c3nnco3)cc2)c1	i	66	i	nt	i	i	i
C=CCc1cc(C=O)cc(OCC)c1OCc1ccc(Cl)cc1	i	87	i	i	i	i	+
Cc1ccc2nc3c(cc(C#N)c(=O)n3CCN3CCOCC3)c(=O)n2c1	i	nt	nt	nt	nt	nt	nt
COc1cc(OC)cc(-c2nc(N)n[nH]2)c1	i	68	i	i	i	i	i
SMILES	S1P3 antagonist	EP2 modulator	S1P4 antagonist	INS promoter inh	PGE2 EP2 inh	S1P4 ag	EP2 cAMP induct
Cc1nc(N(C)C)c2sc(=S)n(Cc3ccccc3)c2n1	i	76	i	nt	i	i	+
O=C(COC(=O)c1ccccc1O)Nc1ccc(S(=O)(=O)N2CCCCC2)cc1	i	i	i	nt	i	i	nt
COc1cccc(CNCCO)c1OCc1ccccc1Cl	i	i	i	nt	i	i	nt
Cc1ccc2c(c1)-c1nc3ccccc3cc1C2=NC1CCCCC1	i	70	i	nt	i	i	i
COc1ccc(-n2c(=S)[nH]c3c(oc4ccccc43)c2=O)cc1	i	68.0	i	i	i	i	i
Cc1ccc2c(c1)N(Cc1ccccn1)C(=O)C(C)O2 (stereo unspecified)	i	i	i	i	i	i	nt
O=c1c2ccccc2c(-c2ccccc2)nn1-c1ccc(Cl)c(Cl)c1	nt	70.4	i	i	i	i	i
O=C(O)c1cc2cc(F)ccc2[nH]1	i	113!	i	i	i	i	i
O=C1CS/C(=C/C(=O)c2cccc(Cl)c2)N1	i	i	i	nt	i	i	nt
COc1ccc(CN2CCC(CNC(=O)CN3C(=O)C(C)Oc4ccccc43)CC2)cc1 (stereo unspecified)	nt	i	nt	nt	nt	nt	nt
Cc1ccc(C(=O)NCCOc2cccc(C)c2)cc1	i	i	i	i	i	i	nt
CCc1ccc(-n2c(SCC(=O)N3CCCCC3)nnc2-c2cccnc2)cc1	nt	i	nt	nt	i	nt	nt
CC1CCCN(CC(O)c2ccc3c(c2)CCCN3C(=O)C(C)(C)C)C1 (stereo unspecified)	nt	i	nt	nt	i	nt	nt
COc1ccc2nc(/C=N/NC(=O)[C@H](CCSC)NC(=O)OC(C)(C)C)ccc2c1	i	i	i	nt	i	i	nt
COC(=O)c1sc2nc(N3CCCCC3)c3c(c2c1N)CCCC3	nt	74	i	i	i	i	i
CCn1c2c(c3cc(Br)ccc31)CCC/C2=N\O	i	i	i	i	i	i	nt
Cc1ccc(C)c(CN2C(=O)C(C)Oc3ccc(C)cc32)c1 (stereo unspecified)	i	80	i	i	i	i	+
O=C(c1cccs1)N1CCC(n2cnc3cccnc32)CC1	nt	i	nt	nt	i	nt	nt
Cc1ccn2c(Nc3ccccc3C)c(-c3ccccn3)nc2c1	i	66	i	i	i	i	i
CC(C)n1c2ccccc2c2nnc(SCC(=O)Nc3ccccc3C(=O)O)nc21	i	73	i	i	i	i	i
COc1cc(OC)c2c(OC)c(-c3ccc4c(c3)OCO4)c(=O)oc2c1	nt	62	nt	nt	i	nt	i
CSc1ccccc1NC(=O)CN(C)Cc1cccc(Cl)c1	i	66	i	i	i	i	+
c1ccc(Sc2ncnc3ccccc23)cc1	i	i	i	nt	i	i	nt
CC(=O)Nc1ccc(S(=O)(=O)Oc2ccc(C(=S)N3CCC(O)CC3)cc2)cc1	i	i	i	i	i	i	nt
Cn1c(=O)c2c(SC3CCCC3)nc(C3CC3)nc2n(C)c1=O	i	79	i	nt	i	i	+
SMILES	S1P3 antagonist	EP2 modulator	S1P4 antagonist	INS promoter inh	PGE2 EP2 inh	S1P4 ag	EP2 cAMP induct
COc1ccc(C(=O)c2ccccc2)c(O)c1	i	i	i	i	i	i	+
CCOC(=O)C1CCN(c2c(C(=O)c3ccccc3)cnc3ccc(Cl)cc23)CC1	i	81	i	nt	i	i	+
CC(Sc1nnc2c(n1)[nH]c1ccccc12)C(=O)NC1CC1 (stereo unspecified)	nt	i	nt	nt	i	nt	nt
COc1cc2c(cc1OC)C(c1ccccc1F)N(CC1=CCCOC1)CC2 (stereo unspecified)	nt	i	nt	nt	i	nt	nt
Cc1ccc(C)n1-n1c(C)nc2scc(-c3cccs3)c2c1=O	i	i	i	nt	i	i	i
COC(=O)c1sc2nc(-c3ccccc3)c3c(c2c1N)CCCC3	nt	73	i	i	i	i	i
CCN(CC)c1ccc(/C=C2\C(=O)c3ccc(C(=O)O)cc3C2=O)cc1	i	74	i	i	i	i	+
CC1CCCC(C)N1C(=O)CSc1nnc(-c2cccs2)n1C (stereo unspecified)	nt	i	nt	nt	i	nt	nt
